Experimental data as given in the supplement of paper PMC3545927.
The list shows a part of the results. How many sequences the whole screen found active is unknown.

Biological target: furin, P09958
Assay: furin cleavage Z-score vs untreated control; higher = more cleavage, active = 3.5 or more, inactive = 1 or less, 8 variable residues between constant flanks
Summary of the method: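 Sequencing of released DNA, tagged with adapters by PCR, gave read counts used as abundance. That DNA was freed when purified furin cut N-terminally bead-bound 8-mer peptides fused to a cDNA oligonucleotide, in 0.01 ml reactions at 1:10 enzyme:substrate in 50 mM HEPES pH 7.5 with CaCl2 and NaCl, lasting 7.5, 15 or 30 min. The cleavage Z-score was the lowess-adjusted log count versus furin-free reactions, scaled by median absolute deviation.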

Chain of furin, P09958 (P09958 whole entry): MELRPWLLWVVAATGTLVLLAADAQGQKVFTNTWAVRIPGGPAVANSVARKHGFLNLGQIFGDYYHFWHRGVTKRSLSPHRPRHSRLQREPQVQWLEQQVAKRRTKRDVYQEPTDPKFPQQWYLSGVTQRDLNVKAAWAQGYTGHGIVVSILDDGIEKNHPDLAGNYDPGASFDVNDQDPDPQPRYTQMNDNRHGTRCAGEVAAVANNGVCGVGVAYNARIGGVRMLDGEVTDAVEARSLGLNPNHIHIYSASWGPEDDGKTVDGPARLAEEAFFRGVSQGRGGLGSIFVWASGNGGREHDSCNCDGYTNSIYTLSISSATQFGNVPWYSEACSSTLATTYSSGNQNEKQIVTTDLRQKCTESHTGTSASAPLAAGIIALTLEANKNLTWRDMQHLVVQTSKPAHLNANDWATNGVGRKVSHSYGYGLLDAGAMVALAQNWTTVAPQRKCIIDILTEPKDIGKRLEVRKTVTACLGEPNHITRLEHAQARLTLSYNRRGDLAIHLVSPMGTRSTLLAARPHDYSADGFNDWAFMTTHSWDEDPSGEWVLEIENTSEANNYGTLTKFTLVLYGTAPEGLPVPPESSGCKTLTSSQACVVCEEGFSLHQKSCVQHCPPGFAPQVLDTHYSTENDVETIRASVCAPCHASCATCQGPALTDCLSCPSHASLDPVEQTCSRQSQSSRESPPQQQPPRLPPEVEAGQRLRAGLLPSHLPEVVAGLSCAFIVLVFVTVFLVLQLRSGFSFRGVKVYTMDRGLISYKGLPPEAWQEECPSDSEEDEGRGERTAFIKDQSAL

| Sequence | furin cleavage Z-score (7.5 min) | furin cleavage Z-score (15 min) | furin cleavage Z-score (30 min) |
| --- | --- | --- | --- |
| CAITARYHRDAGNASASA [FS-805] | 2.27 | 3.38 | 4.17 (active) |
| CAIVARNHRDAGNASASA [FS-1537] | 4.29 (active) | 3.17 | 2.88 |
| CAPWNRKNRQAGNASASA [FS-1604] | -0.25 (inactive) | 0.846 (inactive) | 3.14 |
| CARKPRVKRPAGNASASA [FS-1261] | 1.31 | 0.832 (inactive) | 1.57 |
| CASSRRDSSWAGNASASA [FS-3138] | -0.452 (inactive) | -0.483 (inactive) | -0.978 (inactive) |
| CAHKHRSNRQAGNASASA [FS-1337] | 1.05 | 3.88 (active) | 1.67 |
| CARKPKRKRWAGNASASA [FS-1400] | 8.47 (active) | 10.9 (active) | 7.59 (active) |
| CASKRRDKRWAGNASASA [FS-193] | 8.33 (active) | 9.38 (active) | 9.36 (active) |
| CATTPCSGRWAGNASASA [HC1913] | -1.94 (inactive) | 0.288 (inactive) | -0.595 (inactive) |
| CAGKRRSRRQAGNASASA [FS-1456] | 9.9 (active) | 10.6 (active) | 6.67 (active) |
| CAWDWICEVLAGNASASA [HC1151] | -0.473 (inactive) | 1.19 | 1.97 |
| CAIPFYGKAIAGNASASA [HC847] | -0.737 (inactive) | -1.38 (inactive) | 0.0496 (inactive) |
| CAGGRAAICGAGNASASA [HC1628] | -1.4 (inactive) | -1.23 (inactive) | -0.629 (inactive) |
| CATRDPTTPLAGNASASA [HC1563] | 0.197 (inactive) | -2.67 (inactive) | -1.41 (inactive) |
| CAPIIQRLHGAGNASASA [HC1601] | -1.06 (inactive) | -0.433 (inactive) | -1.21 (inactive) |
| CASKRRARRQAGNASASA [FS-1487] | 7.99 (active) | 8.93 (active) | 6.94 (active) |
| CANVVTSTWVAGNASASA [HC2161] | -0.344 (inactive) | 0.91 (inactive) | 0.172 (inactive) |
| CASKRRSRRQAGNASASA [FS-1412] | 8.55 (active) | 8.01 (active) | 5.96 (active) |
| CANVVRARRQAGNASASA [FS-698] | 12.8 (active) | 12 (active) | 10.3 (active) |
| CAPPHSAKSKAGNASASA [HC1417] | -1.76 (inactive) | -0.582 (inactive) | -0.397 (inactive) |
| CATTPCSGSVAGNASASA [HC1930] | 0.2 (inactive) | 0.581 (inactive) | 1.22 |

| Sequence | furin cleavage Z-score (7.5 min) | furin cleavage Z-score (15 min) | furin cleavage Z-score (30 min) |
| --- | --- | --- | --- |
| CAKARRPEGRAGNASASA [HC194] | -0.782 (inactive) | -1.19 (inactive) | -0.268 (inactive) |
| CANTCVTQTVAGNASASA [HC888] | -0.737 (inactive) | -1.07 (inactive) | -1.56 (inactive) |
| CAIASLMAFTAGNASASA [HC1054] | -0.654 (inactive) | -1.12 (inactive) | 0.0832 (inactive) |
| CARTKRDYDFAGNASASA [FS-2313] | 5.48 (active) | 7.94 (active) | 9.08 (active) |
| CAGLKRGGAKAGNASASA [DV6] | 0.716 (inactive) | 0.513 (inactive) | -0.692 (inactive) |
| CARDDRSTSFAGNASASA [FS-1689] | 1.2 | -0.677 (inactive) | 2.85 |
| CARTKRYFAKAGNASASA [FS-1976] | 0.407 (inactive) | 1.7 | 4.11 (active) |
| CARTKRLAIFAGNASASA [FS-3107] | 3.35 | 5.86 (active) | 5.79 (active) |
| CARTKRSAFFAGNASASA [FS-2190] | 7.39 (active) | 8.86 (active) | 9.07 (active) |
| CARTKKAKMKAGNASASA [FS-2823] | -1.45 (inactive) | -0.415 (inactive) | -0.644 (inactive) |
| CARTKRLTAQAGNASASA [FS-2314] | -0.31 (inactive) | 0.417 (inactive) | 1.3 |
| CAEVVTHTWVAGNASASA [HC149] | -0.408 (inactive) | -0.439 (inactive) | 0.597 (inactive) |
| CALAYGLRSKAGNASASA [TR9] | -0.353 (inactive) | 0.335 (inactive) | -1.59 (inactive) |
| CASTYCSAHLAGNASASA [HC2509] | -0.262 (inactive) | -0.642 (inactive) | 2.3 |
| CAEVHCHRPSAGNASASA [HC2355] | 1.25 | 0.809 (inactive) | 1.14 |
| CARTKRYVVFAGNASASA [FS-2095] | 4.82 (active) | 4.06 (active) | 6.56 (active) |
| CARTKRDVYQAGNASASA [FS-2825] | 9.66 (active) | 11.4 (active) | 9.76 (active) |
| CAVAVEPVVFAGNASASA [HC645] | 1.23 | -0.0223 (inactive) | -0.472 (inactive) |
| CARKGRYKAFAGNASASA [FS-2960] | -0.402 (inactive) | -0.376 (inactive) | -0.0128 (inactive) |
| CAEISVPAEIAGNASASA [HC1294] | -0.695 (inactive) | -1.61 (inactive) | -1.39 (inactive) |
| CASTFCSAHLAGNASASA [HC2507] | -0.833 (inactive) | -0.376 (inactive) | -0.904 (inactive) |
